# Data as given in PubChem BioAssay (NCATS).
# Results filed as inconclusive are left out. A call without a number means that no potency is given here. A number with no mark means an inactive call. The source made the active and inactive calls. The call rests on the fitted dose curve; in most records, active means well fitted cell-killing curve with a large enough effect; inconclusive means small, poorly fitted or top-dose-only effect, or effect the other way; inactive means flat fitted curve, though single readings scatter.
# What was measured:
# Test in all cases: Primary qHTS to identify gynecologic anti-cancer compounds using libraries of approved drugs and bioactive compounds (AID 1345084); further: nearly all actives have a fitted effect of over 55% in size
# Settings in all cases: Gynecologic cancer cell panel viability, ATPlite luminescence, 48 h; series mostly up to 57.5 µM
# [1] = tested on: OV90
# Method in brief: (§1)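 48 h compound exposure at 37 C, 5% CO2; five-point qHTS. ATPlite luminescence readout of cell ATP.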
# [2] = tested on: PA-1
# Method in brief: as §1
# [3] = tested on: SKOV3
# Method in brief: as §1
# [4] = tested on: Tov-21-G
# Method in brief: as §1
# [5] = tested on: Tov112D
# Method in brief: as §1
# Potency means the concentration at half of the fitted maximal effect.
smiles,measurement,setting,value
OC[C@H]1O[C@@H](n2cnc3c(NCc4ccc(O)cc4)ncnc32)[C@H](O)[C@@H]1O,Potency,[1],inactive
same,Potency,[2],inactive
same,Potency,[3],inactive
CC(=O)O[C@H]1[C@H](C)[C@@H](O)[C@H]2[C@@H]1C=C(C(=O)O)[C@H]1C[C@@H]3[C@H]([C@H]21)[C@H]1C(=O)O[C@@H]2CC[C@@]3(C)O[C@]1(O)[C@@H]2C,Potency,[1],inactive
same,Potency,[2],inactive
same,Potency,[3],inactive
same,Potency,[4],inactive
same,Potency,[5],inactive
CC1(C)CC2C3=CCC4C5(C)CCC(OC6OC(C(=O)O)C(O)C(O)C6OC6OC(CO)C(O)C(O)C6OC6OC(CO)C(O)C(O)C6O)C(C)(CO)C5CCC4(C)C3(C)CCC2(C)C(OC2OCC(O)C(OC3OC(CO)C(O)C(O)C3O)C2O)C1O (centres undefined),"activity change, negative = cytotoxicity",[1],-9.75% [at 6.55 µM]
same,"activity change, negative = cytotoxicity",[2],5.88% [at 6.55 µM]
same,"activity change, negative = cytotoxicity",[3],16.1% [at 6.55 µM]
same,"activity change, negative = cytotoxicity",[4],-0.438% [at 6.55 µM]
same,"activity change, negative = cytotoxicity",[5],1.06% [at 6.55 µM]
CC1(CO)CC2C(O)C(=O)C3(CO)CC3(C)C2C1 (centres undefined),Potency,[1],inactive
same,Potency,[2],inactive
same,Potency,[3],inactive
same,Potency,[4],inactive
same,Potency,[5],inactive
NC(=O)c1cccc(-c2cc(O)cc(OC(=O)NC3CCCCC3)c2)c1,Potency,[1],inactive
same,Potency,[2],inactive
same,Potency,[3],inactive
same,Potency,[4],inactive
same,Potency,[5],inactive
C[C@H]1CN(C[C@H](Cc2ccccc2)C(=O)NCC(=O)O)CC[C@@]1(C)c1cccc(O)c1,Potency,[1],inactive
same,Potency,[2],inactive
same,Potency,[3],inactive
same,Potency,[4],inactive
same,Potency,[5],inactive
C[C@]12CC[C@@H]3c4ccc(O[C@@H]5O[C@H](C(=O)O)[C@@H](O)[C@H](O)[C@H]5O)cc4CC[C@H]3[C@@H]1CCC2=O,Potency,[1],inactive
same,Potency,[2],inactive
same,Potency,[3],inactive
same,Potency,[4],inactive
same,Potency,[5],inactive
C=CC(C)(CC/C=C(\C)CC/C=C(\C)CC(O)/C=C(\C)C(=O)O)O[C@@H]1O[C@H](CO)[C@@H](O)[C@H](O)[C@H]1O[C@@H]1O[C@H](CO)[C@@H](O)[C@H](O)[C@H]1O (some centres undefined),Potency,[1],inactive
same,Potency,[2],inactive
same,Potency,[3],inactive
same,Potency,[4],inactive
same,Potency,[5],inactive
Cc1[nH]cnc1C1CCN(c2nc3cccc4c3n2CCC4=O)CC1,Potency,[1],inactive
same,Potency,[2],inactive
same,Potency,[3],inactive
same,Potency,[4],inactive
same,Potency,[5],inactive
COc1cc(C(O)C(CO)Oc2ccc(CCCO[C@@H]3O[C@@H](C)[C@H](O)[C@@H](O)[C@H]3O)cc2OC)ccc1O (some centres undefined),Potency,[1],inactive
same,Potency,[2],inactive
same,Potency,[3],inactive
same,Potency,[4],inactive
same,Potency,[5],inactive
O=C(/C=C/c1ccccc1)OCC1=CC[C@@H]2C(C(=O)O)=CO[C@@H](O[C@@H]3O[C@H](CO)[C@@H](O)[C@H](O)[C@H]3O)[C@H]12,Potency,[1],inactive
same,Potency,[2],inactive
same,Potency,[3],inactive
same,Potency,[4],inactive
same,Potency,[5],inactive
Nc1ccn([C@@H]2C(F)=C(CO)[C@@H](O)[C@H]2O)c(=O)n1,Potency,[1],inactive
same,Potency,[2],2240 nM (active)
CC(O)C(O)/C=C/C=C/C(=O)O[C@@H]1C=C2COC(=O)[C@]2(O)[C@@]2(C)CCCC(C)(C)C12 (some centres undefined),Potency,[1],inactive
same,Potency,[2],inactive
same,Potency,[3],inactive
same,Potency,[4],inactive
same,Potency,[5],inactive
C[C@@H]1C(=O)O[C@H]2CC34[C@H]5C[C@@H](C(C)(C)C)C36[C@@H](OC(=O)[C@@H]6O)OC4(C(=O)O5)[C@]21O (some centres undefined),Potency,[1],inactive
same,Potency,[2],inactive
same,Potency,[3],inactive
same,Potency,[4],inactive
same,Potency,[5],inactive
N#Cc1ccc2[nH]c(O)c(-c3ccc(CN4CCOCC4)cn3)c2c1,Potency,[1],inactive
same,Potency,[2],inactive
same,Potency,[3],inactive
same,Potency,[4],inactive
same,Potency,[5],inactive
CCOC(=O)[C@H](CCc1ccccc1)N[C@@H](C)C(=O)N1C2CCCCC2C[C@H]1C(=O)O (some centres undefined),Potency,[1],inactive
same,Potency,[2],inactive
same,Potency,[3],inactive
same,Potency,[4],inactive
same,Potency,[5],inactive
C[C@@H]1O[C@@H](O[C@H]2[C@H](O[C@H]3[C@H](O[C@H]4CC[C@@]5(C=O)C(CC[C@]6(C)C5CC=C5C7CC(C)(C)C[C@@H](O)[C@]7(C)CC[C@]56C)C4(C)C)O[C@H](C(=O)O)[C@@H](O)[C@@H]3O)OC[C@@H](O)[C@@H]2O)[C@H](O)[C@H](O)[C@H]1O (some centres undefined),"activity change, negative = cytotoxicity",[1],6.53% [at 11.6 µM]
same,"activity change, negative = cytotoxicity",[2],13.9% [at 11.6 µM]
same,"activity change, negative = cytotoxicity",[3],13.5% [at 11.6 µM]
same,"activity change, negative = cytotoxicity",[4],8.97% [at 11.6 µM]
same,"activity change, negative = cytotoxicity",[5],15.2% [at 11.6 µM]
Cc1nc2c(-c3cnc(N)nc3)nc(N3CCOCC3)nc2n1C(C)C,Potency,[1],1120 nM (active)
same,Potency,[2],2000 nM (active)
same,Potency,[3],562 nM (active)
same,Potency,[4],631 nM (active)
CC(=O)NC(CCC(=O)O)C(=O)NCCc1ccc(O)cc1 (centres undefined),Potency,[1],inactive
same,Potency,[2],inactive
same,Potency,[3],inactive
same,Potency,[4],inactive
same,Potency,[5],inactive
CC1CCC(=O)CC(O)C(O)CC(=O)O1 (centres undefined),Potency,[1],inactive
same,Potency,[2],inactive
same,Potency,[3],inactive
same,Potency,[4],inactive
same,Potency,[5],inactive
